This is a sample that favours compounds with a hit; in the whole collection about 4.3% have one here.
Wnt act: activators of Wnt/beta-catenin signaling; Wnt/beta-catenin reporter cell assay, activator, plate reader; AID 743398; activation, % at 9.35 µM; 300,000 tested, 1.2% active; in the data active means activation above about 30%, passing the limit was not always enough; inconclusive means no clear call, values can overlap the other calls
MITF act: increases MITF-driven TRPM1 promoter luciferase signal | SK-MEL-5 TRPM1-promoter luciferase, 24 h; % of positive control, neutral wells = 0 | activation, % at 12.5 µM | 300,000 tested, 0.75% active | AID 588334;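 active means mean activation of at least 80% with every replicate also reaching 80%; inconclusive means mean reaches 80% but some replicate falls short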
HSF-1 act: increases HSF-1 driven luciferase reporter signal; NIH3T3-HGL HSF-1 luciferase reporter, MG132, 8 h; 100% = twice DMSO control signal; activation, % at 9 µM; 300,000 tested, 1.7% active;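 active means mean replicate activation of at least 50% with a set share of replicates each reaching 50%; inconclusive means only one of those two conditions met; inactive means mean below 50% and too few replicates reaching it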
SMARCA2 act: SMARCA2 function activation, primary screen. MG213 cells, MMTV-luciferase reporter, dexamethasone, overnight. activation, % at 9.1 µM. 370,000 tested, 1% active. AID 652017; in the data active means activation above about 7.8%
esBAF inh: inhibitors of esBAF chromatin remodeling in mouse ES cells. Bmi1-luciferase knock-in reporter, 24 h; 100% = twice the neutral-well signal. reporter increase, % at 12.5 µM. 350,000 tested, 2% active; in the data active means activation above about 40%; inconclusive means no clear call, values can overlap the other calls;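 further: a rise in the Bmi1 reporter signal indicates esBAF inhibition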
HSF1 inhib: HSF1 inhibition | AID 2098 | NIH3T3-HGL HSE-luciferase, MG132-induced, luminescence 8 h; active compounds read low | 300,000 tested, 0.77% active | activity change, negative = inhibition, % at 7.5 µM (by protocol);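 active means more than half of replicate wells show activity change below -50%, luminescence cut by over half; inconclusive means some wells, but at most half, below -50%; inactive means no replicate well below -50%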;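 further: luciferase reports HSF-1 transcriptional activity via heat shock element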
Of the large screens only hits and unclear results are named; the others gave an inactive call.

C[C@@H]1CCCCO[C@H](CN(C)Cc2ccc(C(F)(F)F)cc2)[C@H](C)CN([C@H](C)CO)C(=O)c2cc(NC(=O)c3ccccc3)ccc2O1	none (no result: Wnt act, MITF act, HSF-1 act, SMARCA2 act, HSF1 inhib)
COCC(=O)Nc1ccc2c(c1)C(=O)N(C)C[C@H](OC)[C@@H](C)CN(Cc1ccccc1)[C@@H](C)CO2	none (no result: Wnt act, MITF act, HSF-1 act, SMARCA2 act, HSF1 inhib)
Clc1ccc(CSc2nc3ccncc3[nH]2)cc1	Wnt act 37.4, HSF-1 act 55.9
CCNC(=O)C[C@@H]1CC[C@@H]2[C@H](COC[C@H](O)CN2C(=O)Nc2c(C)noc2C)O1	none (no result: Wnt act, MITF act, HSF-1 act, SMARCA2 act, HSF1 inhib)
CC(=O)Nc1ccc(S(=O)(=O)Nc2nc3ccccc3s2)cc1	none (no result: esBAF inh)
CCn1nnc(NC(=O)c2sc3ccccc3c2Cl)n1	HSF-1 act 73.6 (no result: Wnt act)
C[C@H]1CN([C@@H](C)CO)C(=O)Cc2cc(NC(=O)Nc3ccccc3)ccc2O[C@H]1CN(C)C(=O)Nc1ccc2c(c1)OCO2	none (no result: Wnt act, MITF act, HSF-1 act, SMARCA2 act, HSF1 inhib)
O=C(NCCc1ccccc1)c1cc(-c2ccco2)on1	Wnt act 141.3
Cc1ccc(NC(=O)Cn2c(CCC(=O)O)ccc2-c2cccs2)cc1	HSF-1 act 62 (no result: Wnt act)
CO[C@H](CN(C)C(=O)c1cnccn1)[C@@H](C)CN([C@H](C)CO)S(=O)(=O)c1ccc(Cl)cc1	none (no result: Wnt act, MITF act, HSF-1 act, SMARCA2 act, HSF1 inhib)
c1ccc(NC2=Nc3cccc4cccc2c34)cc1	none
O=C(O)c1ccc(N/N=C/C2=Cc3ccccc3OC2)cc1	Wnt act 41, MITF act 138, esBAF inh 81
O=C(O)c1ccc(N/N=C/c2ccc3nccnc3c2)cc1	HSF1 inhib -81.0
COc1cc(C#Cc2c(-c3cncn3C)n(C)c3ccc(-c4cnc(N5CCOCC5)nc4)cc23)cc(OC)c1	MITF act 89.1 (no result: HSF-1 act, HSF1 inhib)
O=C(N/C(=C\c1cccnc1)C(=O)N1CCCCC1)c1cccc(Br)c1	none
CCN(Cc1ccccc1)c1ccc(/C=C(\C#N)c2ccccn2)cc1	Wnt act 96, MITF act 121, HSF-1 act 103, esBAF inh 77
O=C([C@@H]1[C@@H](CO)[C@@H]2Cn3c(cccc3=O)[C@H]1N2C(=O)c1ccc(F)cc1)N1CCCCC1	none (no result: Wnt act, MITF act, HSF-1 act, SMARCA2 act, HSF1 inhib)
CCOc1ccc(C2N(c3ccc(OC)cc3)C(=O)C3CCCN32)cc1OC (stereo not given)	none
CCCNC(=O)Nc1ccc2c(c1)C(=O)N(C)C[C@H](OC)[C@@H](C)CN(C(=O)C1CCC1)[C@@H](C)CO2	none (no result: Wnt act, MITF act, HSF-1 act, SMARCA2 act, HSF1 inhib)
N#C/C(=C\c1ccccc1)C(=O)Nc1ccccn1	none
CN1C(=O)c2cc(NC(=O)C3CCCC3)ccc2OC[C@@H]2O[C@H](CC(=O)NCC(F)(F)F)CC[C@@H]21	none (no result: Wnt act, MITF act, HSF-1 act, SMARCA2 act, HSF1 inhib)
COc1ccc(NC(=O)CSc2ccccc2)c(OC)c1	esBAF inh 56 (no result: Wnt act)
Cc1oc(-c2ccccc2F)nc1CS(=O)CC(=O)NCc1ccc2c(c1)OCO2 (stereo not given)	Wnt act 43 (no result: MITF act)
O=C(NC1CCCC1)C(c1ccncc1)N(Cc1ccco1)C(=O)c1ccc(-c2ccccc2)[nH]1 (stereo not given)	HSF-1 act 122 (no result: esBAF inh)
CO[C@@H]1CN(C)C(=O)c2cc(NS(C)(=O)=O)ccc2OC[C@@H](C)N(C(=O)C2CC2)C[C@H]1C	none (no result: Wnt act, MITF act, HSF-1 act, SMARCA2 act, HSF1 inhib)
CC(C)OCCCN1CN(S(=O)(=O)c2ccccc2)c2nc3ccccc3nc21	esBAF inh 43
COc1ccccc1Nc1nnc(SCC2CCCCO2)s1 (stereo not given)	none (no result: esBAF inh)
Cc1ccc(N2CN(CCC3=CCCCC3)CNC2=S)cc1	Wnt act 49 (no result: MITF act, HSF-1 act, HSF1 inhib)
CC(C)CC#Cc1ccc2c(c1)O[C@H](CN(C)C(=O)c1cnccn1)[C@H](C)CN([C@@H](C)CO)S2(=O)=O	none (no result: Wnt act, MITF act, HSF-1 act, SMARCA2 act, HSF1 inhib)
CN1CCN(C(=O)C[C@H]2C[C@H]3c4cc(NC(=O)C5CCOCC5)ccc4O[C@H]3[C@H](CO)O2)CC1	none (no result: Wnt act, MITF act, HSF-1 act, SMARCA2 act, HSF1 inhib)
CCOc1cc(C2Nc3ccccc3C(=O)N2c2ccccc2)c(Br)cc1OCC(=O)O (stereo not given)	none (no result: Wnt act, esBAF inh)
C[C@@H]1CN([C@@H](C)CO)C(=O)Cc2cc(NC(=O)C3CCCCC3)ccc2O[C@H]1CN(C)CC1CCCCC1	none (no result: Wnt act, MITF act, HSF-1 act, SMARCA2 act, HSF1 inhib)
Cn1c(N2CCOCC2)nc(-c2ccccc2)c1-c1ccccc1	HSF1 inhib -71.1
O=C(NOCc1ccccc1)c1ccc([N+](=O)[O-])cc1	Wnt act 38 (no result: HSF-1 act, HSF1 inhib)
CCN1CCN(C(=O)/C=C/c2ccc(C)o2)CC1	none (no result: esBAF inh)
COCCN=C1Sc2nc3cc(C)c(C)cc3cc2CN1Cc1cccs1	none
CCCNC(=O)N1C[C@H](C)[C@@H](OC)CN(C)C(=O)c2ccc(NC(=O)CCC)cc2OC[C@H]1C	none (no result: Wnt act, MITF act, HSF-1 act, SMARCA2 act, HSF1 inhib)
COc1ccc(-c2cc(C(=O)Nc3cc(OC)c(OC)c(OC)c3)[nH]n2)c(C)c1	none (no result: MITF act, HSF-1 act, HSF1 inhib)
COc1ccccc1C(=O)Nc1ccc2c(c1)OC[C@H](C)N(C)C[C@H](C)[C@H](OC)CN(C)C2=O	none (no result: Wnt act, MITF act, HSF-1 act, SMARCA2 act, HSF1 inhib)

Assay outcomes: PubChem, several laboratories
